Experimental data reported in PubChem BioAssay AID623911 (Vanderbilt High Throughput Screening Facility, 2012).
The whole screen tested about 2,100 compounds, of which about 770 (37%) were called active.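 How the source made its calls: active means by-eye trace score of 1 for enhancers or -1 for inhibitors, so actives lie on both sides (some results past the limit were not filed as active); inactive means score 0, or 3 fluorescent, or 4 baseline rise.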 The list shows a part of the results.

What follows are compounds tested against G protein-activated inward rectifier potassium channel 2 (Homo sapiens) + G protein-activated inward rectifier potassium channel 1 (Homo sapiens) (UniProt P48051+P48549) (assay: GIRK1/2 thallium flux modulators, retest, confirmation, cell-based, HEK293 rmGlu8/hGIRK1/2, FluoZin-2 (AID 623911)). Conditions: HEK293 rmGlu8/hGIRK1/2, thallium flux FluoZin-2; actives lie on both sides; glutamate co-added at its EC20 level.
Sequence of G protein-activated inward rectifier potassium channel 2 (Homo sapiens) + G protein-activated inward rectifier potassium channel 1 (Homo sapiens) (P48051 whole entry, looked up): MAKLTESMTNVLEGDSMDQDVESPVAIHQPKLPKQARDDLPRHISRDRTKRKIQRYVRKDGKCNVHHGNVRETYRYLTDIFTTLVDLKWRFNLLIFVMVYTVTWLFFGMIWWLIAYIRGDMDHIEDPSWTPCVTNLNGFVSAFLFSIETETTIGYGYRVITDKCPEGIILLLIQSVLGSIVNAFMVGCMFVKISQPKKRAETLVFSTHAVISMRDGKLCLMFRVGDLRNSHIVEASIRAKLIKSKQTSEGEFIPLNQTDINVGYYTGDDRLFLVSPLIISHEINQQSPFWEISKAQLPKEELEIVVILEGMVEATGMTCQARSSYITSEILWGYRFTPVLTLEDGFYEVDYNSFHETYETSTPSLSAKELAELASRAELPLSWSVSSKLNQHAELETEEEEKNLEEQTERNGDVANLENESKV
Sequence of G protein-activated inward rectifier potassium channel 2 (Homo sapiens) + G protein-activated inward rectifier potassium channel 1 (Homo sapiens) (P48549 whole entry, looked up): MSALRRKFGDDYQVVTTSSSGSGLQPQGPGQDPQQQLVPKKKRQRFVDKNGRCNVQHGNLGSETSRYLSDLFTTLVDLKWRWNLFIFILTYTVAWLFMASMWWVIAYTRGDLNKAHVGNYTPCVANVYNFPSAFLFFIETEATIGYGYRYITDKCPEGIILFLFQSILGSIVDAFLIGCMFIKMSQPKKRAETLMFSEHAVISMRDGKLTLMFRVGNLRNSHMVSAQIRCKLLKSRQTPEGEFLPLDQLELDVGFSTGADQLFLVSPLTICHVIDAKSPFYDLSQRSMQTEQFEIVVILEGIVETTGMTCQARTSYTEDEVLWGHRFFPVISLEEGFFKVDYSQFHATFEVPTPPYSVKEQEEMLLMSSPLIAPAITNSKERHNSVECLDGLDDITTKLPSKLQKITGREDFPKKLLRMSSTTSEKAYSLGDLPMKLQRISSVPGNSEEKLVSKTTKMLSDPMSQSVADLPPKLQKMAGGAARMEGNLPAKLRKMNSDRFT

SMILES	manual score
CCCCN(CCCC)C(=S)N/N=C/c1c(C)[nH]n(-c2ccccc2)c1=O	1 (active)
O=C(O)c1cnc(-c2ccccc2)nc1Sc1ccccc1Cl	0 (inactive)
COc1ccc(-c2c3c([nH]c(=S)c2C#N)CCC3)cc1	0 (inactive)
COC(=O)CSC1=NS(=O)(=O)c2ccccc21	-1 (active)
CN1C(=O)c2oc3ccccc3c(=O)c2C1c1ccccn1 (stereo unspecified)	0 (inactive)
O=C1CC(c2ccco2)Sc2nc3ccccc3n21 (stereo unspecified)	0 (inactive)
O=C(CCCc1nc(-c2ccc(Cl)cc2)no1)Nc1cccnc1	0 (inactive)
OC(c1ccccc1)C1CN(Cc2ccccc2)CCC1(O)c1ccccc1 (stereo unspecified)	-1 (active)
Cc1ccc(NC(=O)C(c2ccccc2)C2CCCC2)cc1 (stereo unspecified)	0 (inactive)
N#CC1=C(N)SC(N)=C(C#N)C1CCc1ccccc1	0 (inactive)
C/C(=N\NC(=S)Nc1ccc(F)cc1)c1ccc2c(c1)OCCO2	1 (active)
CCOC(=O)c1c(C)[nH]c(C(=O)COC(=O)CNC(=O)c2ccc(Cl)cc2)c1C	0 (inactive)
CCOC(=O)CN1NC2(CCC(C(C)(C)C)CC2)NC1=S (stereo unspecified)	0 (inactive)
Cn1sc(NC(=O)c2cccc(Cl)c2)nc1=O	0 (inactive)
O=C(NC(=S)N(Cc1ccccc1)Cc1ccccc1)c1ccccc1F	1 (active)
CCCCn1c(-c2csc(C(C)C)c2)n[nH]c1=S	0 (inactive)
O=C(NC(=S)N1CCCc2ccccc21)c1ccccc1	1 (active)
O=C(NC(=S)Nc1cc(C(F)(F)F)ccc1Cl)c1ccccc1	0 (inactive)
CCCn1c(O)c(N=NC(=O)c2ccco2)c2ccccc21	1 (active)
Cc1cccc(C(=O)NC(=S)NNC(=O)c2cccs2)c1	1 (active)
CCOc1ccc(NC(=O)CCC(=O)c2ccc(-c3ccccc3)cc2)cc1	0 (inactive)
CC(Cc1cccs1)NC(=O)Nc1ccc(Cl)cc1 (stereo unspecified)	0.5 (inactive)

SMILES	manual score
CC(=O)c1cccc(NC(=S)NC(=O)c2cccc(C)c2)c1	0 (inactive)
Cc1nnc(NC(=O)CCSc2ccccc2)s1	0 (inactive)
O=C(NC(=S)N1CCN(Cc2ccc3c(c2)OCO3)CC1)c1cccc(Br)c1	1 (active)
CC(C)CC(=O)CN1C(=O)C2(OCCO2)c2ccccc21	0 (inactive)
Cc1ccccc1N=Nc1ccc(O)c2ncccc12	0 (inactive)
Cc1cc(C)cc(OCC(=O)N2N=C(C(F)(F)F)CC2(O)C(C)(C)C)c1 (stereo unspecified)	0 (inactive)
O=C(CSc1ccc2ccccc2c1Br)Nc1cccc(S(=O)(=O)NC2=NCCCCC2)c1	0 (inactive)
O=C(CNC(=S)NC(=O)c1ccco1)c1ccccc1	1 (active)
CCCn1nc2cc(C(=O)NCCc3ccc(C)cc3)ccc2c1OCC	0 (inactive)
Cc1cccc(-n2c(-c3csc(C(C)C)c3)n[nH]c2=S)c1	0 (inactive)
Cc1cc(NC(=O)c2ccccc2Oc2ccccc2)no1	0 (inactive)
O=C(CCCCn1c(=O)c2ccccc2n(CC(=O)NC2CCCC2)c1=O)NCc1ccco1	0 (inactive)
O=C(Nc1nnc(-c2ccccc2F)s1)C1CCCO1 (stereo unspecified)	0 (inactive)
O=C(NC(=S)N1CCN(c2ccc(C(F)(F)F)cc2[N+](=O)[O-])CC1)c1cccs1	1 (active)
O=c1c(O)c(-c2cccs2)oc2ccccc12	3 (inactive)
CCn1c(-c2cc(-c3cccc(OC)c3)nc3ccccc23)n[nH]c1=S	0 (inactive)
C/C(=N\NC(N)=S)c1ccc(Cl)s1	0 (inactive)
O=C(Cc1csc(Nc2nc(=S)[nH]c3ccccc23)n1)NCc1ccccc1Cl	0 (inactive)
CCC(=O)Oc1oc(-c2ccccc2)nc1C=Nc1ccccc1OC	0 (inactive)
Cc1ccc(C(=O)NNC(=S)NC(=O)COc2ccccc2)cc1	1 (active)
O=C(Nc1ccccc1)c1ccccc1NS(=O)(=O)c1ccc(Cl)s1	-1 (active)
CCOc1cc(C2NN=C(c3ccc(C)cc3)S2)ccc1O (stereo unspecified)	0.5 (inactive)

SMILES	manual score
CC(C)NC(=S)NC(=O)c1ccc(Cl)cc1Cl	1 (active)
C=CCn1c(=S)[nH]c2nc3c(cc2c1=O)CCCC3	1 (active)
Cc1ccc(S(=O)(=O)c2c(C)cc(C)nc2Cl)c(C)c1	0 (inactive)
Cn1c(NC(=O)Cc2ccc(F)cc2)cc(=O)n(C)c1=O	0 (inactive)
CC(C)(C)c1ccc(C(=O)NC(=S)Nn2cnnc2)cc1	0 (inactive)
Cn1cccc1/C=N/n1c(-c2ccc(C(C)(C)C)cc2)n[nH]c1=S	0 (inactive)
Cc1ccc(CC(=O)N2CCN(c3cccc(C(F)(F)F)c3)CC2)cc1	1 (active)
Cc1cccc(C(=O)NC(=S)Nc2ccccc2C(F)(F)F)c1	0 (inactive)
CCOC(=O)c1cc(-c2ccc(Cl)cc2)nc2c1c(C)nn2CCC#N	0 (inactive)
COCCN(C(=O)Cc1cccs1)C(C(=O)NCc1ccc(OC)cc1)c1ccccc1 (stereo unspecified)	0 (inactive)
CCN(CC)CC(O)COCCC12CC3CC(CC(C3)C1)C2 (stereo unspecified)	-1 (active)
O=C1OC2(CCCCC2)OC(=O)C1=CNc1nc2ccccc2s1	1 (active)
O=C(NC(=S)NCc1ccc(-c2nc3ccccc3s2)cc1)c1ccco1	0 (inactive)
CCC(CC)c1nnc(NC(=O)C2COc3ccccc3O2)s1 (stereo unspecified)	0 (inactive)
CC(C)c1nc(=S)c2ccccc2[nH]1	1 (active)
Cc1cc(N2CCC(C)CC2)n2ncc(-c3ccccc3)c2n1	0 (inactive)
O=c1c2cc(Cl)ccc2[nH]c(=S)n1Cc1ccco1	1 (active)
CC(C)CCn1c(CN2CCN(Cc3ccccc3)CC2)nc2c1c(=O)[nH]c(=O)n2C	-1 (active)
CC1CCCC(NC(=S)NC(=O)c2ccccc2Br)C1C (stereo unspecified)	0 (inactive)
O=C(CSc1nc(O)cc(=O)n1-c1ccccc1)N1CCCCC1	0 (inactive)
COC(=O)c1c(NS(=O)(=O)Cc2ccccc2)sc2c1CCCC2	1 (active)
Fc1ccc(/C=N/n2c(-c3cccs3)n[nH]c2=S)cc1	1 (active)

SMILES	manual score
CS(=O)(=O)c1ccc2nc(NC(=O)Nc3ccc(Cl)c(Cl)c3)sc2c1	0 (inactive)
CCc1c(C)sc(NC(=O)CCc2ccc(OC)cc2)c1C(N)=O	0 (inactive)
COc1ccc(NC2=Nc3cccc4cccc2c34)cc1OC	0 (inactive)
O=C(NC(=S)Nc1nc2c(s1)CCCC2)c1ccccc1	0 (inactive)
CC(Oc1ccc2ccccc2c1)C(=O)NNC(=S)NC(=O)c1ccco1 (stereo unspecified)	1 (active)
O=c1cc(CN2CCOCC2)nc(C2CC2)[nH]1	0 (inactive)
N=c1c2c(ncn1CCN1CCOCC1)Oc1ccc3ccccc3c1C2c1ccccc1 (stereo unspecified)	-1 (active)
Cc1ccccc1NC1=NC(=S)N(c2ccccc2)C12CCOC(C)(C)C2 (stereo unspecified)	1 (active)
Cc1cccn2c(=O)c(/C=N/O)c(N3CCCC3)nc12	0 (inactive)
CCOc1ccc(C(=O)NC(=S)N(Cc2ccccc2)Cc2ccccc2)cc1	1 (active)
CCCN(CCC)C(=O)CSc1nc2ccccc2c(=O)n1C1CCCC1	-1 (active)
CCc1c(C)nc(SCC(=O)N2CCc3ccccc32)[nH]c1=O	3 (inactive)
Cc1nc(NCCc2ccc(S(N)(=O)=O)cc2)c2c(C)c(C)sc2n1	1 (active)
O=C(COc1ccccc1)NC(=S)Nc1cccc([N+](=O)[O-])c1	1 (active)
CC(O)c1nc2ccccc2n1C1CCCCC1 (stereo unspecified)	0 (inactive)
S=C1Nc2cc(Cl)ccc2Sc2ccccc21	0.5 (inactive)
O=c1c2cc(N3CCOCC3)ccc2[nH]c(=S)n1Cc1ccc(Cl)cc1	0 (inactive)
CCC(c1nnnn1Cc1ccc(OC)cc1)N(CCCO)Cc1cc2cc3c(cc2[nH]c1=O)OCO3 (stereo unspecified)	0 (inactive)
CCOC(=O)c1c(NS(=O)(=O)c2cccc(OC)c2)sc2c1CCC2	1 (active)
CN(Cc1ccccc1)C(=S)NC(=O)c1ccc(-c2ccccc2)cc1	0 (inactive)
Cc1nc2nc(Cc3ccccc3)[nH]n2c(=O)c1Cc1ccccc1	0 (inactive)
COc1cccc(NC(=O)NCCCSC2CCCCC2)c1	1 (active)

SMILES	manual score
O=C(O)CCC(=O)NC1CCCCCCC1	0 (inactive)
CCOc1ccc(-c2cc(C)n3nc(C(N)=O)cc3n2)cc1	0 (inactive)
O=C1c2ccccc2C(=O)N1Nc1ccccc1	0 (inactive)
O=C(NC(=S)NCCc1ccccc1)c1ccco1	1 (active)
COc1ccc(C(=O)NC(=S)N2CCC(C)CC2)cc1	1 (active)
COc1cc(OC)c2nc(C)c3c(c2c1)N(c1ccc(O)cc1)CC3	-1 (active)
CC1CCCCN1CC(=O)Nc1ccc(Oc2ccccc2)cc1 (stereo unspecified)	0 (inactive)
Cc1ccccc1NC(=O)C(=O)NC(C)CCc1ccccc1 (stereo unspecified)	0 (inactive)
CCOc1ccc(-n2c(Cc3cc(=O)[nH]c(=O)[nH]3)nnc2SC(C)C(=O)OC)cc1 (stereo unspecified)	0 (inactive)
Cc1ccccc1-n1nnc2c(=O)oc3ccccc3c21	0 (inactive)
O=C(NC(=S)N(CCCCO)C1CCCCC1)c1sc2ccccc2c1Cl	1 (active)
OC(CNCC1CCCO1)Cn1c2ccc(Br)cc2c2cc(Br)ccc21 (stereo unspecified)	0 (inactive)
CCn1c(SCC(=O)Nc2oc(-c3ccccc3)c(-c3ccccc3)c2C#N)nnc1-c1ccco1	0 (inactive)
CCOc1ccc(-n2c(SCc3nc(-c4cccs4)no3)nnc2-c2ccncc2)cc1	0 (inactive)
COC(=O)c1ccc(NC(=O)C23CC4CC(C2)CC(n2cncn2)(C4)C3)cc1	0 (inactive)
Cc1cc(NC(=O)Nc2ccccc2)n(-c2ccccc2)n1	1 (active)
Cc1ccc(-c2[nH]nc3c2C(c2ccoc2)C(C#N)=C(N)O3)cc1C (stereo unspecified)	0 (inactive)
COc1ccc(C(C)n2c(C)c3c(C)nnc(C)c3c2C)cc1 (stereo unspecified)	-1 (active)
